# PubChem BioAssay (NCATS)
# Results filed as inconclusive are left out. Activity calls are given as the source filed them. Unless noted, the call rests on the fitted dose curve.
# System: not listed separately
# Test: qHTS for Inhibitors of the Functional Ribonucleoprotein Complex (vRNP) of Lymphocytic Choriomeningitis Arenaviruses (LCMV): Viability assay - alamar blue signal for LCMV Primary Screen (AID 1347085; calls by dose curve; tested in HEK293 reporter line; further: nearly all actives have a fitted effect of over 80% in size)
# Settings: alamar blue viability counter-screen, LCMV vRNP screen cells; series mostly up to 57.5 µM; activity change, negative = lower viability: at the top concentration
# On the % scale 0 is the no-effect control and ±100 the full control effect; potency means the concentration at half of the fitted maximal effect.
SMILES,Potency,"activity change, negative = lower viability"
COc1ccc(-c2ccc3c(N4CCOCC4)nc(N4C[C@@H](C)O[C@@H](C)C4)nc3n2)cc1CO,1.09 µM (active),
COc1cc(OC2CCN(C)CC2)ccc1Nc1ncc2c(n1)n(C1CCCC1)c(=O)n2C,17.2 µM (active),
O=C(Nc1ccc(OC(F)(F)F)cc1)c1sccc1NCc1ccnc2ccccc12,,14.8% (inactive)
CC(NCc1ccc2c(c1)nc(NC(=O)c1ccc(-c3cn[nH]c3)s1)n2CC(C)(C)O)C(C)(C)C (stereo not drawn),1.72 µM (active),
Cc1cnc(Nc2ccc(F)cc2Cl)nc1-c1c[nH]c(C(=O)N[C@H](CO)c2cccc(Cl)c2)c1,7.69 µM (active),
OCCCc1ccccc1,inactive,
CC(C)(C)c1cnc(CSc2cnc(NC(=O)C3CCNCC3)s2)o1,0.968 µM (active),
Brc1ccccc1-c1ccccc1,,7.94% [at 115 µM] (inactive)
O=C(Nc1cc(Cl)cc2c1[nH]c1cnccc12)c1cccnc1,24.3 µM (active),
CCCCC(CC)COC(=O)c1ccccc1C(=O)O (stereo not drawn),,13.8% [at 115 µM] (inactive)
COc1c(N2CCNC(C)C2)c(F)cc2c(=O)c(C(=O)O)cn(C3CC3)c12 (stereo not drawn),inactive,
COc1ccc(CCN2CCN(CCCc3ccccc3)CC2)cc1OC,,3.69% (inactive)
Nc1nc2ccc([N+](=O)[O-])cc2s1,,-16.1% [at 115 µM] (inactive)
Cc1c(C(=O)Nc2ccc(N3C[C@@H](C)O[C@@H](C)C3)nc2)cccc1-c1ccc(OC(F)(F)F)cc1,,24.8% (inactive)
Cc1ccc(C(=O)Nc2cccc(C(F)(F)F)c2)cc1-c1ccc2nc(NCCN3CCOCC3)ncc2c1,19.3 µM (active),
CC(=O)OCCN1C(=O)c2c(C)nc3ccc(S(=O)(=O)N4CCOCC4)cc3c2C1=O,,-27.3% (inactive)
C=C1C(=CC=C2CCC[C@]3(C)[C@@H]([C@H](C)C=C[C@H](C)C(C)C)CC[C@@H]23)C[C@@H](O)C[C@@H]1O,13.7 µM (active),
O=C(O)[C@@H](c1ccc(OCc2ccc3ccccc3n2)cc1)C1CCCC1,,-2.92% (inactive)
CCCCOCCOc1nc(-c2ccc(C(=O)O)c(F)c2)sc1C,,5.16% (inactive)
COc1cc2c(cc1OC)C(=O)CC2,,-2.06% (inactive)

SMILES,Potency,"activity change, negative = lower viability"
CCN(CC)CCn1c(=O)c(Cc2ccc(OC)cc2)nc2ccccc21,inactive,
CCOc1cc2ncc(C#N)c(Nc3ccc(F)c(Cl)c3)c2cc1NC(=O)C=CCN(C)C,19.3 µM (active),
COc1ccc2c(c1)CC[C@@H](CN(C)CC(=O)O)[C@H]2c1ccccc1,4.85 µM (active),
C1=CCOCc2cc(ccc2OCCN2CCCC2)Nc2nccc(n2)-c2cccc(c2)OCC1,24.3 µM (active),
CC(C)OC(=O)c1cc(C(=O)OC(C)C)cc([N+](=O)[O-])c1,,-5.21% [at 115 µM] (inactive)
Cc1cc(Nc2nc(N[C@@H](C)c3ncc(F)cn3)ncc2Cl)n[nH]1,,-7.09% (inactive)
CCCCCCCCCCCCCC(=O)OC(C)C,,-30.9% (inactive)
CCCCCCCC(=O)OCC(O)CO (stereo not drawn),,8.71% (inactive)
CNC(=O)c1cc(Oc2ccc(NC(=O)Nc3cc(C(C)(C)C)nn3-c3ccc4ncccc4c3)c(F)c2)ccn1,24.3 µM (active),
NC(=O)c1ccc(N(C(N)=O)c2c(F)cccc2F)nc1-c1ccc(F)cc1F,17.2 µM (active),
CCCCCCCCCCC(CO)CCCCCCCC (stereo not drawn),,0.477% (inactive)
Cc1ccc(C(N)=O)cc1Nc1nccc(-c2cn(C(C)C)c3cnccc23)n1,21.7 µM (active),
C[C@@]12O[C@@H](C[C@]1(O)CO)n1c3ccccc3c3c4c(c5c6ccccc6n2c5c31)CNC4=O,21.7 µM (active),
COc1ccc(CC2SC(=O)NC2=O)cc1C(=O)NCc1ccc(C(F)(F)F)cc1 (stereo not drawn),38.5 µM (active),
CCN(CC)CCOc1ccc(Nc2ncc3cc(-c4c(Cl)cccc4Cl)c(=O)n(C)c3n2)cc1,0.172 µM (active),
COc1cc2c(cc1OC)CC(=O)N(CCCN(C)C[C@H]1Cc3cc(OC)c(OC)cc31)CC2,,-6.82% (inactive)
CS(=O)(=O)Oc1ccc2c(NC(N)=O)c(C(=O)c3ccc(Cl)cc3Cl)oc2c1,27.3 µM (active),
CC1(C)Cc2c(-c3ccccc3)c(-c3ccc(Cl)cc3)c(CC(=O)O)n2C1,,11.5% (inactive)
O=C(NCCS(=O)(=O)c1ccc(C(F)(F)F)cn1)c1ccc(Cl)cc1,,-0.661% (inactive)

# Biological target: Nucleoprotein (Lymphocytic choriomeningitis virus (strain Armstrong)) (UniProt P09992)
# Test: qHTS for Inhibitors of the Functional Ribonucleoprotein Complex (vRNP) of Lymphocytic Choriomeningitis Arenaviruses (LCMV): LCMV Primary Screen - GLuc reporter signal (AID 1347086); further: nearly all actives have a fitted effect of over 70% in size
# Settings: LCMV minigenome vRNP cell assay, Gaussia luciferase reporter; series mostly up to 57.5 µM; activity change, negative = inhibition: at the top concentration
# Chain of Nucleoprotein (Lymphocytic choriomeningitis virus (strain Armstrong)) (P09992 whole entry, looked up): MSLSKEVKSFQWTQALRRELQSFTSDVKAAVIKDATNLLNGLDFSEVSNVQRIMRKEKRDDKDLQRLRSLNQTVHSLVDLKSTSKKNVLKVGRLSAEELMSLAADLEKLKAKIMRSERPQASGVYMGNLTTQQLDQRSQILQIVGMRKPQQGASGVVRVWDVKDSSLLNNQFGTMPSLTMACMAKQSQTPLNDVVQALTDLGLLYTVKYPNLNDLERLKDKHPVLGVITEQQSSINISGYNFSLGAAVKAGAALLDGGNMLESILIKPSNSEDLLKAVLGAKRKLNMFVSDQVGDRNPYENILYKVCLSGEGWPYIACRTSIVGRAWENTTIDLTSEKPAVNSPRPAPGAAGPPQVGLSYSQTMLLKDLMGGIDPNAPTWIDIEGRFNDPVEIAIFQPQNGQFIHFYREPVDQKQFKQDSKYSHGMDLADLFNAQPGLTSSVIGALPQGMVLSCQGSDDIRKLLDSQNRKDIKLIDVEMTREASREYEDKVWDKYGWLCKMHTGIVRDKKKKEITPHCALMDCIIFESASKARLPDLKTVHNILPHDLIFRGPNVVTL
SMILES,"activity change, negative = inhibition",Potency
O=C(Nc1ccc(OC(F)(F)F)cc1)c1sccc1NCc1ccnc2ccccc12,20.1% (inactive),
Cc1cnc(Nc2ccc(F)cc2Cl)nc1-c1c[nH]c(C(=O)N[C@H](CO)c2cccc(Cl)c2)c1,,17.2 µM (active)
OCCCc1ccccc1,,inactive
Brc1ccccc1-c1ccccc1,20.6% [at 115 µM] (inactive),
CCCCC(CC)COC(=O)c1ccccc1C(=O)O (stereo not drawn),7.04% [at 115 µM] (inactive),
COc1c(N2CCNC(C)C2)c(F)cc2c(=O)c(C(=O)O)cn(C3CC3)c12 (stereo not drawn),,inactive
COc1ccc(CCN2CCN(CCCc3ccccc3)CC2)cc1OC,42.1% (inactive),
Cc1c(C(=O)Nc2ccc(N3C[C@@H](C)O[C@@H](C)C3)nc2)cccc1-c1ccc(OC(F)(F)F)cc1,12.7% (inactive),
Cc1ccc(C(=O)Nc2cccc(C(F)(F)F)c2)cc1-c1ccc2nc(NCCN3CCOCC3)ncc2c1,,12.2 µM (active)
C=C1C(=CC=C2CCC[C@]3(C)[C@@H]([C@H](C)C=C[C@H](C)C(C)C)CC[C@@H]23)C[C@@H](O)C[C@@H]1O,-11.4% (inactive),
O=C(O)[C@@H](c1ccc(OCc2ccc3ccccc3n2)cc1)C1CCCC1,3.28% (inactive),
CCCCOCCOc1nc(-c2ccc(C(=O)O)c(F)c2)sc1C,-0.954% (inactive),
COc1cc2c(cc1OC)C(=O)CC2,-2.1% (inactive),
CCN(CC)CCn1c(=O)c(Cc2ccc(OC)cc2)nc2ccccc21,,inactive
CCOc1cc2ncc(C#N)c(Nc3ccc(F)c(Cl)c3)c2cc1NC(=O)C=CCN(C)C,,24.3 µM (active)
CC(C)OC(=O)c1cc(C(=O)OC(C)C)cc([N+](=O)[O-])c1,12.9% [at 115 µM] (inactive),
Cc1cc(Nc2nc(N[C@@H](C)c3ncc(F)cn3)ncc2Cl)n[nH]1,-9.9% (inactive),
CCCCCCCCCCCCCC(=O)OC(C)C,-27.1% (inactive),
CCCCCCCC(=O)OCC(O)CO (stereo not drawn),9.84% (inactive),
CCCCCCCCCCC(CO)CCCCCCCC (stereo not drawn),20.2% (inactive),
COc1ccc(CC2SC(=O)NC2=O)cc1C(=O)NCc1ccc(C(F)(F)F)cc1 (stereo not drawn),-25.4% (inactive),
CS(=O)(=O)Oc1ccc2c(NC(N)=O)c(C(=O)c3ccc(Cl)cc3Cl)oc2c1,-22.4% (inactive),
CC1(C)Cc2c(-c3ccccc3)c(-c3ccc(Cl)cc3)c(CC(=O)O)n2C1,5.18% (inactive),
O=C(NCCS(=O)(=O)c1ccc(C(F)(F)F)cn1)c1ccc(Cl)cc1,9.27% (inactive),
